From PubChem BioAssay (Tox21)
Several values for one entry are separate records, joined by “and”; a condition that tells them apart may be missing. Equal entries are not always repeated. Records with an inconclusive call do not appear. Entries that show only a call come without a potency. A number with no mark means an inactive call. Activity calls are given as the source filed them. The call rests on the fitted dose curve; in most records, active means well fitted inhibition curve with a large enough effect in the repeat runs; inconclusive means weak or mixed curves, or effect the other way; inactive means no such curve, though single readings can be large or run the other way.

These molecules were tested against Nuclear receptor subfamily 1 group I member 3 (Homo sapiens) (UniProt Q14994) (assay: qHTS assay to identify small molecule antagonists of the constitutive androstane receptor (CAR) signaling pathway (AID 1224838;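 further: HepG2 cells stably expressing hCAR with CYP2B6 luciferase reporter stimulated by CITCO; nearly all actives have a fitted effect of over 40% in size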)). Settings: HepG2-CYP2B6-hCAR luciferase, CITCO-stimulated, 24 h; series mostly up to 92.4 µM.
Excerpt: U.S. Tox21 Program National Center for Advancing Translational Sciences [NCATS] NIH Chemical Genomics Center [NCGC] U.S. Environmental Protection Agency [EPA] National Institutes of Environmental Health Sciences [NIEHS] National Toxicology Program [NTP] U.S. Food and Drug Administration [FDA] Tox21 Assay Overview: The constitutive androstane receptor (CAR) is a nuclear receptor which regulates multiple drug metabolizing enzymes (DMEs) and transporters. Activating CAR will generally increase the transcription and subsequent translation of CYP2B6 and CYP3A4. These two DMEs represent about 50% of the drug metabolizing potential in the body. When CAR is deactivated, the metabolizing potential in the body will decrease, subsequently increasing the toxicity in the body or lowering the therapeutic potential of a pro-drug. Recently, there have also been studies performed indicating CARs role in energy metabolism and cancer therapy. Therefore, inhibiting CARs activity could have a potential effect on diabetes and cancer. Identifying environmental toxins and compounds which modulate CAR, through the use of the Tox21 10K compound collection, will be an important step in determining the toxicity and potential therapeutic effects these factors will have on the human body.
Tox21 Assay Protocol Summary: A double-stable (hCAR and CYP2B6-2.2kb) transfected cell line, derived from human hepatoma (HepG2) cells, was utilized for the duration of the quantitative high-throughput screens. The HepG2-CYP2B6-hCAR cells suspended in DMEM culture medium supplemented with 10% FBS, 5 ug/mL blasticidin, 0.5 mg/mL geneticin, 100 U/mL penicillin and 100 ug/mL streptomycin were dispensed at 2500 cells/4 uL/well in 1536-well white solid bottom plates using a Multidrop Combi. After the assay plates were incubated at 37 C/5% CO2 for 4 hrs, 23 nL of compounds at 15 concentrations (from 5-48 columns) or positive control (from 1 to 4 columns) were transferred to the assay plates using a Pintool station. One uL of CITCO, was added using a Flying Reagent Dispenser to generate a final concentration of 50 nM CITCO inside each well. After a 24 hr incubation period at 37 C/5% CO2, four uL of ONE-Glo reagent was added into the assay plates using a Flying Reagent Dispenser. After a 30 min incubation period at room temperature, the luminescence intensity in the assay plates was measured using a ViewLux plate reader.
Potency means the concentration at half of the fitted maximal effect.

Sequence of Nuclear receptor subfamily 1 group I member 3 (Homo sapiens) (Q14994 whole entry, looked up): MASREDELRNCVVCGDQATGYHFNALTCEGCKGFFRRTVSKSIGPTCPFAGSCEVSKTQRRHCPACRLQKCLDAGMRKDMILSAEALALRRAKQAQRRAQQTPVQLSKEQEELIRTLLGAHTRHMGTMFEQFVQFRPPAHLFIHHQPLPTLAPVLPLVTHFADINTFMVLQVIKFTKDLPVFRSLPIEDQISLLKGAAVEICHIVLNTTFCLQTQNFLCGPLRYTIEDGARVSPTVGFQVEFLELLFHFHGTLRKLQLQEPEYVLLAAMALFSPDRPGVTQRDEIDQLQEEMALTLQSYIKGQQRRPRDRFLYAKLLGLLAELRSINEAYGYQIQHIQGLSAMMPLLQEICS

Row | SMILES | Potency | activity, negative = inhibition
1 | CCc1ccc(C)nc1 | inactive | –
2 | C=CC(=O)OCCN(CC)CC | inactive | –
3 | COc1ccc(C#N)cc1 | inactive | –
4 | CCCCCCCC/C=C\CCCCCCCC(=O)OCCOC(=O)CCCCCCC/C=C\CCCCCCCC | inactive | –
5 | NCCCCCCNCCCCCCN | inactive | –
6 | Cc1cccc(Br)c1 | inactive | –
7 | CC(=O)c1ccccc1N | inactive | –
8 | CO[Si](CCC1CCC2OC2C1)(OC)OC (stereo not given) | inactive | –
9 | CCCCCCOc1cc(C)c(O)c(C)c1C | inactive | –
10 | CCN(CC)c1ccc(N)cc1 | 62.8 µM (active) | –
11 | CCc1c(Br)c(Br)c(Br)c(Br)c1Br | inactive | –
12 | CCC(=O)OCCc1ccccc1 | inactive | –
13 | C#CC(O)CCC (stereo not given) | inactive | –
14 | CCO[Si](C)(C)OCC | inactive | –
15 | COc1ccccc1OCCNCC(O)COc1cccc2[nH]c3ccccc3c12 (stereo not given) | inactive | –
16 | O=Nc1ccc(NO)cc1 | inactive | –
17 | Cc1ccc(O)cn1 | inactive | –
18 | NC1(c2ccc(-c3nc4ccn5c(=O)[nH]nc5c4cc3-c3ccccc3)cc2)CCC1 | 11.9 µM (active) | –
19 | CCCCCCCCCCCCN(CCO)CCO | 68.3 µM (active) | –
20 | CCOC(/C=C(\C)CCC=C(C)C)OCC | inactive | –

Row | SMILES | Potency | activity, negative = inhibition
21 | C=CC(=C)CCC=C(C)C | 61.1 µM (active) | –
22 | CC[N+](CC)(CC)Cc1ccccc1 | inactive | –
23 | C[C@@]12C(=O)OC(=O)[C@]1(C)C1CCC2O1 | 0.668 µM (active) | –
24 | Cc1c(C(=O)O)cccc1[N+](=O)[O-] | inactive | –
25 | O=C=NCc1cccc(CN=C=O)c1 | – | -4.42% [at 19 µM]
26 | CCN=c1cc2oc3cc(NCC)c(C)cc3c(-c3ccccc3C(=O)OCC)c-2cc1C | 54.3 µM (active) and 54.5 µM (active) | –
27 | CCCCOC(=O)C(C)CC (stereo not given) | inactive | –
28 | CC(COC(=O)c1ccccc1)OC(=O)c1ccccc1 (stereo not given) | inactive | –
29 | Cc1cccc(C)c1NC(=O)CN1CCN(CCCC(c2ccc(F)cc2)c2ccc(F)cc2)CC1 | inactive | –
30 | CCOCOCC | inactive | –
31 | Cc1cncc(C)c1 | inactive | –
32 | CC(C)=C1CC[C@@H](C)CC1=O | inactive | –
33 | CCCCCCCCCCCCCCCCCO | – | 9.23% [at 19 µM]
34 | COc1ccc2sc(C(=O)Nc3nnn[nH]3)c(OC(C)C)c2c1 | 27.2 µM (active) | –
35 | CC(C)c1ccccc1N | inactive | –
36 | N#CSCSc1nc2ccccc2s1 | 30.6 µM (active) | –
37 | CCCCNc1c(C(=O)OCC)c(C)nc2c1cnn2CC | inactive | –
38 | Oc1ccc(-c2ccc(O)cc2)cc1 | inactive | –
39 | OCCC(O)CO (stereo not given) | inactive | –
40 | Cc1ccc2ccc3cccc4ccc1c2c34 | inactive | –
